These results are taken from paper PMC4552634, “A New Set of Chemical Starting Points with Plasmodium falciparum Transmission-Blocking Potential for Antimalarial Drug Discovery” (PLoS ONE, 2015).

The campaign covered roughly 13,000 compounds. About 3,200 (25%) showed an effect of 50% or more. Some of the results follow.

The assay concerns P. falciparum stage V gametocytes. More on the design: BacTiter-Glo ATP luminescence viability of purified stage V gametocytes in 384-well plates, per cent inhibition versus DMSO. Particulars: 48 h, 5 µM; inhibitor.
As a reminder, the % Inhibition is the drop in the measured response relative to a control, in per cent. With `O=C(Nc1cccc(-c2cc(-c3c(Cl)cccc3Cl)no2)c1)c1cnc2ccccc2c1` [TCMDC-136759], the “% Inhibition” value is reported as 13.25%.

Turning to `CC(C)CC(NC(=O)c1cc2ccccc2s1)C(=O)N1CCCCCC1c1ccc(C(C)(C)C)cc1` (stereo not drawn) [TCMDC-136337], the “% Inhibition” value is recorded as 63.43%.

With `CCOC(=O)C1CCN(CCCNC(=O)/C(=C/C=C/c2cc3cc(Cl)c(Cl)cc3[nH]2)OC)CC1` [TCMDC-139356], the “% Inhibition” value is -1.751%.

`N#Cc1ccc(CN2CCC(NC(=O)c3ccc(-c4nnc(-c5cccc6ccccc56)o4)cc3)CC2)cc1` [TCMDC-136131]: the “% Inhibition” value is on record as 6.646%.

Regarding `COc1ccc2nccc([C@@H](O)CN3CCC(NC(=O)/C=C/c4cccc(NC(C)=O)c4)CC3)c2c1` [TCMDC-141029], the “% Inhibition” value is -15.14%.

In the case of `Cc1ccccc1C1CCN(C2CCC(NC(=O)/C=C/c3cccc(Cl)c3)CC2)CC1` (stereo not shown) [TCMDC-133508], the “% Inhibition” value was -91.25%.

Turning to `COc1ccc(-c2ccc(NC(=O)c3ccc(F)cc3)cc2)cc1CNC(C)C` [TCMDC-132515], the “% Inhibition” value is recorded as 64.88%.

For `CN1CCCC1CCNCc1ccc(-c2ccc(CNCCc3ccccc3)cn2)cc1` (stereo not shown) [TCMDC-141617], the “% Inhibition” value was 85.17%.

Take `COc1cccc(NC(=O)Nc2cc(-c3ccc4[nH]ncc4c3)cc3c2CNC3=O)c1` [TCMDC-133475]: the “% Inhibition” value is given as 14.15%.

Regarding `COc1ccc(Cc2nc(N=C(N)Nc3ccccc3)ccc2OC)cc1` [TCMDC-138959], the “% Inhibition” value came to 88.7%.

On to `Cc1c(Cl)cccc1S(=O)(=O)Nc1cccc(CCN2CCC(N3CCCCC3)CC2)c1` [TCMDC-134064], for which the “% Inhibition” value is 56.09%.

Take `CC(C)NCc1ccc(-c2cccc(NC(=O)c3cccc(Cl)c3)c2)cc1` [TCMDC-132642]: the “% Inhibition” value is reported as 18.79%.

In the case of `COc1ccc2nccc(NCC3(O)CCN(CCc4ccc5c(c4)OCCO5)CC3)c2n1` [TCMDC-141461], the “% Inhibition” value came out at 34.43%.

Regarding `O=C(Nc1ccsc1C(=O)NC1CCCCC1)c1ccc(F)cc1` [TCMDC-123789], the “% Inhibition” value is given as -7.21%.

In the case of `O=C(Nc1ccc(OCc2ccccc2)cc1)c1nc2ccccc2nc1Cl` [TCMDC-124732], the “% Inhibition” value is listed as 4.904%.

For the compound `OC1CCCN(Cc2cccc(-c3ccc(-c4nc5ccc(C(F)(F)F)cc5[nH]4)cc3)c2)C1` (stereo not shown) [TCMDC-133814], the “% Inhibition” value was found to be -59.43%.

Take `Cc1cc(C)cc(N2C(N)=NC(N)=NC2(C)C)c1` [TCMDC-137927]: the “% Inhibition” value is on record as 10.77%.

As for `Cn1ccnc1Sc1ncccc1[N+](=O)[O-]` [TCMDC-123944], the “% Inhibition” value was 5.094%.

In the case of `O=C(Cc1c[nH]cn1)Nc1cccc(-c2ccc(-c3nc4cc(C(F)(F)F)ccc4[nH]3)s2)c1` [TCMDC-136945], the “% Inhibition” value came to 84.53%.

Turning to `CNS(=O)(=O)c1ccc2c(c1)nc(C1CCN(CC3CCC(NC(=O)/C=C/c4ccc(Cl)c(Cl)c4)CC3)CC1)n2C` (stereo not shown) [TCMDC-140374], the “% Inhibition” value was 8.841%.

As for `Nc1ncc(-c2cn[nH]c2)cc1-c1nc2ccc(F)cc2[nH]1` [TCMDC-133559], the “% Inhibition” value was 26.39%.

Regarding `CCOc1ccc(C(=O)N2CCOC(CCN3CCC4(CCc5ccccc54)CC3)(c3ccc(Cl)c(Cl)c3)C2)cc1` (stereo not drawn) [TCMDC-135339], the “% Inhibition” value is reported as -28.45%.

With `CN(C)CCCOc1cccc(NC(=O)Nc2ccc(Cl)c(Cl)c2)c1` [TCMDC-139538], the “% Inhibition” value is given as -5.244%.

On to `Cc1cc(Nc2ncc(C#N)c(Nc3ccccc3C(N)=O)n2)ccc1N1CCN(C)CC1` [TCMDC-134115], for which the “% Inhibition” value was determined as 104.7%.

In the case of `CCn1c(-c2nonc2N)nc2c(-c3cccc(NC(=O)Nc4cccc(C(F)(F)F)c4)c3)ncc(OCCCN)c21` [TCMDC-136178], the “% Inhibition” value came to 94.17%.

Consider `CCCN(Cc1ccc(C)cc1)Cc1cc(=O)c2cc(Cl)ccc2[nH]1` [TCMDC-124741], for which the “% Inhibition” value was found to be 52.71%.

In the case of `CCCN(CCC)CCOc1ccc(C(O)(C#CC(O)(c2ccc(OCCN(CCC)CCC)cc2)c2cccc(Cl)c2)c2cccc(Cl)c2)cc1` (stereo not shown) [TCMDC-137200], the “% Inhibition” value is recorded as 105.4%.

For `O=C(Nc1ccc(OC2CCN(Cc3ccc(F)cc3)CC2)c(Cl)c1)c1ccccc1` [TCMDC-133751], the “% Inhibition” value was 2.198%.

Consider `CN(C)c1ccc2c(c1)Sc1cc(N(C)C)ccc1N2C(=O)c1cccc(C(=O)O)c1` [TCMDC-124169], for which the “% Inhibition” value turned out to be 30.57%.

As for `CN(c1ccc(NC(=O)CCOc2ccccc2)cc1)C1CCN(Cc2cccc(O)c2)CC1` [TCMDC-134988], the “% Inhibition” value was found to be 49.59%.

Consider `CCN(CCCN1CCCCC1)c1cc(C)nc(Nc2cc(Cl)cc(Cl)c2)n1` [TCMDC-132455], for which the “% Inhibition” value is 8.984%.

For the compound `COc1ccc(C2C(C(=O)Nc3cc(Cl)c(OC)cc3OC)c3ccccc3C(=O)N2C)cc1` (stereo not drawn) [TCMDC-123596], the “% Inhibition” value was 80.19%.

Regarding `CN(C)c1nc2cc(-n3cnc4cc(-c5ccc(Cl)cc5)sc4c3=O)ccc2n1CCCN1CCCC1` [TCMDC-138922], the “% Inhibition” value is 42.12%.

As for `CN(C)c1cc(N/N=C/c2cc(Cl)ccc2O)nc(N(C)C)n1` [TCMDC-125812], the “% Inhibition” value is on record as -69.18%.

On to `Cc1noc(C)c1-c1ccc2c(Nc3cccc4c3-c3ccccc3C4=O)c(C(=O)NCc3ccccc3I)cnc2c1` [TCMDC-136308], for which the “% Inhibition” value came out at 93.19%.

Turning to `Cc1cc(NCCC(=O)NCCOc2ccccc2)nc(Nc2ccccc2)n1` [TCMDC-134732], the “% Inhibition” value is on record as 39.63%.

Take `O=C(Nc1cc(Cl)ccc1Cl)N[C@H]1CCN(CCCCCNC(=O)C2CC2c2ccc(Cl)c(Cl)c2)C1` (stereo partly drawn) [TCMDC-136265]: the “% Inhibition” value was found to be 55.1%.

Consider `Clc1ccc(-c2cnc3ccc(NCCc4cccnc4)nn23)cc1` [TCMDC-136680], for which the “% Inhibition” value is -25.41%.

`N#Cc1cc(C(=O)c2cc(Cl)ccc2O)cn(-c2cc(Cl)cc(Cl)c2)c1=O` [TCMDC-125188]: the “% Inhibition” value is recorded as -6.306%.

In the case of `Oc1cccc(C2CCCN(Cc3cccc4cc[nH]c34)C2)c1` (stereo not shown) [TCMDC-134419], the “% Inhibition” value is reported as -7.919%.

Consider `O=C(Nc1ccc(OC2CCN(Cc3ccccc3)C2)c(Cl)c1)c1ccco1` (stereo not drawn) [TCMDC-133971], for which the “% Inhibition” value is listed as 37.01%.

Consider `Cc1c(C)c2c(c(C)c1O)CC[C@@](C)(C(=O)N1CCC(CN3CCC(c4c[nH]c5ccccc45)CC3)CC1)O2` [TCMDC-139899], for which the “% Inhibition” value worked out at 79.54%.

As to `CCn1ccc2c(N3CCCC3=O)cc(C(=O)N[C@@H](Cc3ccccc3)[C@H](O)CNC3CCCCC3)cc21` [TCMDC-135316], the “% Inhibition” value worked out at 7.868%.

On to `COc1ccc(C2N=C(N)N=C(N)N2c2ccc(Cl)cc2)cc1OC` (stereo not drawn) [TCMDC-123670], for which the “% Inhibition” value is listed as -7.954%.

For the compound `O=C(Nc1cccnc1)c1cc(-c2cc(Cl)ccc2O)n[nH]1` [TCMDC-125322], the “% Inhibition” value was found to be -15.69%.

In the case of `N#CC(c1ccc(Cl)cc1)c1ccc2c(C(F)(F)F)cc(C(F)(F)F)nc2n1` (stereo not shown) [TCMDC-124176], the “% Inhibition” value is recorded as 9.763%.

Turning to `CC(C)(C)C(Cn1ccnc1)NCc1cn[nH]c1-c1ccc(-c2ccccc2)cc1` (stereo not shown) [TCMDC-124639], the “% Inhibition” value is 18.54%.

As to `O=C(NC1CCC1)C1CCN(C(c2ccc(Cl)cc2)c2ccc(Cl)cc2)CC1` [TCMDC-135520], the “% Inhibition” value is 57.43%.

As for `c1ccc(Oc2ccc(Nc3ccnc(Nc4ccc5cn[nH]c5c4)n3)cc2)cc1` [TCMDC-138574], the “% Inhibition” value was -56.78%.

On to `CCn1nc(C(=O)NC2CCOc3ccccc32)c2ccccc2c1=O` (stereo not shown) [TCMDC-124816], for which the “% Inhibition” value is 60.74%.

As to `Cc1ccc(Cn2nc(N3CCNCC3)ccc2=O)cc1NC(=O)Nc1ccc(-c2ccccc2)cc1` [TCMDC-132580], the “% Inhibition” value stood at 107.8%.

For `CN(C)CCOc1cccc(-c2cnc(N)c(-c3nc4ccc(S(C)(=O)=O)cc4[nH]3)c2)c1` [TCMDC-133722], the “% Inhibition” value is 17.79%.

As for `CC[C@H](C)CNC(=O)c1cncc(-c2ccc(CN3CCC(N4CCCC4)CC3)cc2)c1` [TCMDC-134234], the “% Inhibition” value is given as 36.3%.

With `CCOC(=O)c1c[nH]c2c(sc3cc(OC)ccc32)c1=O` [TCMDC-137190], the “% Inhibition” value is listed as 2.888%.

For the compound `COc1ccc(CNC2CCN(C)CC2)cc1-c1ccc(S(=O)(=O)NCCc2ccccn2)c(F)c1` [TCMDC-132264], the “% Inhibition” value amounted to 102.9%.

Turning to `CC(=O)N1N=C(c2ccc(Cl)cc2)Sc2c1nc(C1CCCCC1)n2C(C)=O` [TCMDC-125191], the “% Inhibition” value amounted to 45.01%.

As to `CC1(C)N=C(N)N=C(N)N1c1cc(Cl)c(Cl)c(Cl)c1` [TCMDC-137508], the “% Inhibition” value is -8.001%.

For `O=C(NCCN1CCCC1)c1cc(-c2ccc(Cl)c(O)c2)c(-c2ccncc2)o1` [TCMDC-135295], the “% Inhibition” value was determined as 13.58%.

Take `CC(C)CNC(=O)c1cncc(-c2ccc(CNC3Cc4ccccc4C3)cc2)c1` [TCMDC-134241]: the “% Inhibition” value worked out at -1.576%.

In the case of `O=C(C=Cc1ccc(F)cc1)N1CCN(S(=O)(=O)c2ccc(Cl)cc2)CC1` [TCMDC-125028], the “% Inhibition” value is reported as 63.42%.

Consider `O=C(Nc1ccc(C(=O)N2CCN(CCN3CCN(c4cccc(C(F)(F)F)c4)CC3)CC2)cc1)c1ccc(OC(F)(F)F)cc1` [TCMDC-138147], for which the “% Inhibition” value is listed as -46.71%.

Take `CN(C)S(=O)(=O)c1ccc(N2C(=O)C3C(C2=O)C2(c4ccccc4)C(=O)C3(c3ccccc3)C(c3ccccc3)=C2c2ccccc2)cc1` (stereo not shown) [TCMDC-132095]: the “% Inhibition” value is on record as -66.42%.

As to `CN1CCC(N2CCN(CCOc3cc(NC(=O)/C=C/c4ccccc4Cl)ccc3Br)CC2)CC1` [TCMDC-140962], the “% Inhibition” value was determined as 101%.

Take `Cc1cc(NC(=O)[C@@H](Nc2ccc(C#N)c3ccccc23)C2CCCCC2)ccc1F` [TCMDC-136635]: the “% Inhibition” value was found to be -42.79%.
